Values joined by “and” are separate entries in the source; they are usually repeats but may differ in a detail not shown here. Equal values may be shown once. Results filed as inconclusive are left out. Active and inactive are the calls of the source. Unless noted, the call rests on the fitted dose curve; in most records, active means well fitted curve in the direction sought with a large enough effect in the repeat runs; inconclusive means weak or mixed curves; inactive means no such curve, though single readings can be large; an effect the other way counts as inactive or inconclusive.
Assays:
[1] = qHTS assay to identify small molecule agonists of the RXR signaling pathway - cell viability counter screen (AID 1159529); further: nearly all actives have a fitted effect of over 50% in size; further: potency means the concentration at half of the fitted maximal effect
Procedure, shortened: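 CellTiter-Glo luminescence gave viability in the wells also read for beta-lactamase. Cells (RXR-alpha-UAS-bla HEK 293T, 2% charcoal-stripped FBS medium) had 5 hr plating, then 16 hr compound exposure at 37 C; tetraoctyl ammonium bromide served as positive control.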

[2] = qHTS assay to identify small molecule antagonists of the retinoid acid receptor (RAR) signaling pathway - cell viability counter screen (AID 1159551); further: nearly all actives have a fitted effect of over 35% in size; further: potency means the concentration at half of the fitted maximal effect
Procedure, shortened: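 Seed C3RL4 cells; next day add compound, then retinol to 1 uM final; incubate 6 h at 37 C; add CellTiter-Glo; read luminescence after 30 min at RT.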

[3] = qHTS RealTime-Glo MT Cell Viability Assay in HepG2 cells - 8 hour (AID 1224873); further: nearly all actives have a fitted effect of over 55% in size; further: potency means the concentration at half of the fitted maximal effect
Procedure, shortened: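 HepG2 cells mixed with RealTime-Glo MT reagents (NanoLuc plus cell-permeant prosubstrate) were seeded at 600 cells/well, incubated 5 h at 37 C/5% CO2, then pinned with compounds in DMSO; nonlytic luminescence tracked viability during 40 h treatment.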

[4] = A CellTox Green Cytotoxicity Assay to monitor cytotoxicity in HEK293 cells - 24 hour (AID 1224875); further: nearly all actives have a fitted effect of over 45% in size; further: potency means the concentration at half of the fitted maximal effect
Procedure, shortened: (§1)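 Seeding of HEK293 cells together with cytotoxicity dye preceded a 5 h incubation at 37 C/5% CO2. Test compounds in DMSO were then added and fluorescence monitored across 40 h.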

[5] = A CellTox Green Cytotoxicity Assay to monitor cytotoxicity in HEK293 cells - 32 hour (AID 1224881); further: nearly all actives have a fitted effect of over 40% in size; further: potency means the concentration at half of the fitted maximal effect
Procedure, shortened: as §1

[6] = qHTS RealTime-Glo MT Cell Viability Assay in HEK293 cells - 24 hour (AID 1224886); further: nearly all actives have a fitted effect of over 50% in size; further: potency means the concentration at half of the fitted maximal effect
Procedure, shortened: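 HEK293 cells were seeded at 600 cells/well together with NanoLuc luciferase and cell-permeant prosubstrate, preincubated 5 h at 37 C/5% CO2, then given compound in DMSO by pintool. Luminescence from viable-cell prosubstrate reduction was read repeatedly over 40 h.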

[7] = qHTS assay to identify small molecule antagonists of the estrogen receptor beta (ER-beta) signaling pathway - cell viability counter screen (AID 1259382); further: nearly all actives have a fitted effect of over 55% in size; further: potency means the concentration at half of the fitted maximal effect
Procedure, shortened: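 Agonist-stimulated (1nM E2) ER-beta-UAS-bla HEK293T cells are incubated with library compounds for 16 hr at 37C. Cell viability is then assessed in the reporter-assay wells by adding CellTiter-Glo and reading luminescence after 30 min.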

[8] = biological target: Progesterone receptor (Homo sapiens) (UniProt P06401); assay: qHTS assay to identify small molecule agonists of the progesterone receptor (PR) signaling pathway (AID 1346784; calls by dose curve; further: nearly all actives have a fitted effect of over 30% in size)
Sequence of Progesterone receptor (Homo sapiens) (P06401 whole entry, looked up): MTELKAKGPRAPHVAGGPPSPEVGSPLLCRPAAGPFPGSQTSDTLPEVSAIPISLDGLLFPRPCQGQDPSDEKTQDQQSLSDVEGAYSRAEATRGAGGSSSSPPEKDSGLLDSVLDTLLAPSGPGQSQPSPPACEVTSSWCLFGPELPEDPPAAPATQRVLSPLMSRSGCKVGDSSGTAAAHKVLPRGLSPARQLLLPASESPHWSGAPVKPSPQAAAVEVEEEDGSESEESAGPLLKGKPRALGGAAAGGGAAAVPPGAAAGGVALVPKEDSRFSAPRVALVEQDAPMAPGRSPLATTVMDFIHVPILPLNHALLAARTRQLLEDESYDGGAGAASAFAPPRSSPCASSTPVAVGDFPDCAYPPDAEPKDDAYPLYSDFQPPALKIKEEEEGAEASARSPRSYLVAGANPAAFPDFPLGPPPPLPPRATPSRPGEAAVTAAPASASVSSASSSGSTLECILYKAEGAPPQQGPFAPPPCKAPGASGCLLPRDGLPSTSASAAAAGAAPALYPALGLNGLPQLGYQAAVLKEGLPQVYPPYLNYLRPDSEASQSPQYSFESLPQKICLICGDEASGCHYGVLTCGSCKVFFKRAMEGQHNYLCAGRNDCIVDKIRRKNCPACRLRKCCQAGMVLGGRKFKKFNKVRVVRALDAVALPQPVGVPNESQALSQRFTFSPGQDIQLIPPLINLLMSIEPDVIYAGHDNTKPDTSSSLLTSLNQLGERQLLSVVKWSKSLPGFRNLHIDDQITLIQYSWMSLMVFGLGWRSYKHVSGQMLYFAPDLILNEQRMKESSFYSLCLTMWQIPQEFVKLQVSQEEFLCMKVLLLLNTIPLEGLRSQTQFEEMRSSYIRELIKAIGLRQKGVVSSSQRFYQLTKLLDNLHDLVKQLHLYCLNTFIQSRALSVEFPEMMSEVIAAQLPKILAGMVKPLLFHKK
Procedure, shortened: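 Agonist qHTS: compounds pinned onto 3,000 PR-UAS-bla HEK 293T cells per well in charcoal-stripped serum medium, 16hr at 37C, then beta-lactamase activity measured by LiveBLAzer FRET fluorescence after 2 hours at room temperature.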

[9] = qHTS assay to identify small molecule antagonists of the progesterone receptor (PR) signaling pathway - cell viability counter screen (AID 1346798); further: nearly all actives have a fitted effect of over 50% in size; further: potency means the concentration at half of the fitted maximal effect
Procedure, shortened: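 Cytotoxicity read as CellTiter-Glo luminescence (30 min, room temperature) in the same wells as the beta-lactamase readout. HEK293T PR-UAS-bla cells in charcoal-stripped 2% FBS received compound and R5020, then 16 h at 37C, 5% CO2.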

[10] = biological target: Thyrotropin-releasing hormone receptor (Homo sapiens) (UniProt P34981); assay: qHTS assay to identify small molecule agonists of the thyrotropin-releasing hormone receptor (TRHR) signaling pathway (AID 1346891; calls by dose curve; further: series mostly up to about 58 µM)
Sequence of Thyrotropin-releasing hormone receptor (Homo sapiens) (P34981 whole entry, looked up): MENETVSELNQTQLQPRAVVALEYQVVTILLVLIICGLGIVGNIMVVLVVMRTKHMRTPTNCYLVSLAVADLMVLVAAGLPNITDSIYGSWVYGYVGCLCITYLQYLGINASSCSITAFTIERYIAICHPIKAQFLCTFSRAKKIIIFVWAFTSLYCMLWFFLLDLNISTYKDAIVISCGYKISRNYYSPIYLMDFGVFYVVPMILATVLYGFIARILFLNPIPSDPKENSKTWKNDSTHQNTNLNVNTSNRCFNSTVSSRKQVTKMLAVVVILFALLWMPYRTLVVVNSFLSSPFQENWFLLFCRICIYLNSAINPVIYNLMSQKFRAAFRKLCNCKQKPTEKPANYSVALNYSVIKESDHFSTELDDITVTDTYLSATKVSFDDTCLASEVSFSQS
Procedure, shortened: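 Agonist-mode intracellular calcium readout: kinetic fluorescence over 3 min at 1 s intervals after compound addition to TRHR-HEK293 cells (18 h seeded, 2 h dye-loaded at 37 C). Fifteen concentrations, triplicates.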

[11] = Caspase-3/7 induction in CHO-K1 cells by small molecules, qHTS cell viability counter screen (AID 1346979); further: potency means the concentration at half of the fitted maximal effect; nearly all actives have a fitted effect of over 35% in size
Procedure, shortened: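 Cytotoxicity counter screen: CellTiter-Fluor added to compound-treated wild-type CHO-K1 cells at 16 h (37C, 5% CO2), fluorescence measured 1 h later; same wells as caspase-3/7 measurement.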

[12] = biological target: Cytochrome P450 2D6 (Homo sapiens) (UniProt P10635); assay: Cytochrome P450 Family 2 Subfamily D Member 6 (CYP2D6) small molecule antagonists: luciferase reporter qHTS assay (AID 1671196); further: nearly all actives have a fitted effect of over 50% in size; further: potency means the concentration at half of the fitted maximal effect
Sequence of Cytochrome P450 2D6 (Homo sapiens) (P10635 whole entry, looked up): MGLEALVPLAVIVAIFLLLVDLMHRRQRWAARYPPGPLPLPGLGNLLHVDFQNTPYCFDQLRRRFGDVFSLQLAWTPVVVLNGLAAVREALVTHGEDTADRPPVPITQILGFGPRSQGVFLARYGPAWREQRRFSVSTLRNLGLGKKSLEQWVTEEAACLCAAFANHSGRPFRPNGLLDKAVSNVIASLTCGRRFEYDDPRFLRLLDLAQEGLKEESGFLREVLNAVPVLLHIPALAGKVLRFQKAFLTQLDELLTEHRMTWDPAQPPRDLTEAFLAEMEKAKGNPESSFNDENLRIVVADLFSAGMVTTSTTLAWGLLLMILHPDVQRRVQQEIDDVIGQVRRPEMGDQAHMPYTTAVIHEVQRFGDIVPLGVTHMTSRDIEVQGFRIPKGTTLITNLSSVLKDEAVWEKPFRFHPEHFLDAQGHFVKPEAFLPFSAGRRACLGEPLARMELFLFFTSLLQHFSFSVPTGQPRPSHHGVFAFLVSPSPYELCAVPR
Procedure, shortened: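 Luminescence (RLU), read 20 min after detection reagent, indicated CYP2D6 conversion of proluciferin to luciferin during a 1 h NADPH-dependent reaction at room temperature.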

[13] = biological target: Cytochrome P450 3A4 (Homo sapiens) (UniProt P08684); assay: Cytochrome P450 Family 3 Subfamily A Member 4 (CYP3A4) small molecule antagonists: luciferase reporter qHTS assay (AID 1671201); further: nearly all actives have a fitted effect of over 50% in size; further: potency means the concentration at half of the fitted maximal effect
Sequence of Cytochrome P450 3A4 (Homo sapiens) (P08684 whole entry, looked up): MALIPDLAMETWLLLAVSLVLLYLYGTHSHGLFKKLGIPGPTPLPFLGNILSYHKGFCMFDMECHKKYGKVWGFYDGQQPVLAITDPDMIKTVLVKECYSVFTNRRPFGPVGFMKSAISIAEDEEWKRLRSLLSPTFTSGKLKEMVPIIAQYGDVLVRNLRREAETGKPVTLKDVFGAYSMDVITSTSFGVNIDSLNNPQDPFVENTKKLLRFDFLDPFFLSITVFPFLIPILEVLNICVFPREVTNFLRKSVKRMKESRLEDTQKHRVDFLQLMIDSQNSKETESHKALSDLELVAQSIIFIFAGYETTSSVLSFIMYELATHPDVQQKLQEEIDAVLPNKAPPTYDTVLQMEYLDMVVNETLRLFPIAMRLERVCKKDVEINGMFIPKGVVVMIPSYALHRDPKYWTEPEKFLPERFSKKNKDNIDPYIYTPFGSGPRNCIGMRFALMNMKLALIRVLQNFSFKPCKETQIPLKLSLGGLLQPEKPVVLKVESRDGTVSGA
Procedure, shortened: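 Recombinant human CYP3A4 converts a proluciferin substrate to luciferin over 1 h at room temperature after NADPH regeneration solution is added (compound preincubated 10 min); detection reagent stops reaction, luminescence read 20 min later as relative units.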

[14] = qHTS assay to test for compound auto fluorescence at 590 nm (red) in HEK293 cells (AID 720679)
Procedure, shortened: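 HEK293 cells (2,000/well, medium with 10% dialyzed FBS) attached for 4-5 hr at 37C, received 23 nL compound and were incubated overnight at 37C, 5% CO2. Red fluorescence was then read at 540/590nm Ex/Em, referenced to Rose Bengal sodium.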

[15] = qHTS assay to test for compound auto fluorescence at 590 nm (red) in HEK293 cell free culture (AID 720683)
Procedure, shortened: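 Tox21 10K library compounds were pinned into cell-free DMEM with 10% FBS and fluorescence was read at excitation 540 nm. Activity is expressed as Rose Bengal sodium equivalency.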

[16] = biological target: Nuclear receptor subfamily 1 group I member 3 (Homo sapiens) (UniProt Q14994); assay: qHTS assay to identify small molecule agonists of the constitutive androstane receptor (CAR) signaling pathway (AID 1224839); further: nearly all actives have a fitted effect of over 15% in size; further: potency means the concentration at half of the fitted maximal effect
Sequence of Nuclear receptor subfamily 1 group I member 3 (Homo sapiens) (Q14994 whole entry, looked up): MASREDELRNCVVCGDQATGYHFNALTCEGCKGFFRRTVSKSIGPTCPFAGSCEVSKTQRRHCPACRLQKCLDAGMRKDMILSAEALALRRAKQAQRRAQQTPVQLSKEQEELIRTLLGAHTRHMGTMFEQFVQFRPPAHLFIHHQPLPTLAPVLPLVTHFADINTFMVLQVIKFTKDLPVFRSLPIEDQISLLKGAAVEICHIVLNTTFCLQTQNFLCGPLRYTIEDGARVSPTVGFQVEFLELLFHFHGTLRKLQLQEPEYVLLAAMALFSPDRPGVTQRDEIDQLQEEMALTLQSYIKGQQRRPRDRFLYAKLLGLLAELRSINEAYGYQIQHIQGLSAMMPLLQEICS
Procedure, shortened: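 Luminescent ONE-Glo read-out after 24 hr, 37 C exposure of double-stable HepG2-CYP2B6-hCAR reporter cells to a 15-point compound series, in the presence of 0.75 uM PK11195 (final).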

[17] = qHTS assay to identify small molecule antagonists of the estrogen related receptor signaling pathway with the pleiotropic PPARgamma coactivator (PGC) from Tox21 10K library - cell viability counter screen (AID 1224840; active means well fitted cell-killing curve with a large enough effect in the repeat runs, not every such curve was filed as active; further: potency means the concentration at half of the fitted maximal effect; nearly all actives have a fitted effect of over 40% in size)
Procedure, shortened: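 Here the PGC/ERR cells serve as a cytotoxicity control: they are exposed to compounds for 17.5 hours at 37 C, and live-cell signal is quantified using CellTiter-Fluor fluorescence.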

[18] = qHTS assay to identify small molecule agonists of the androgen receptor (AR) signaling pathway in the presence of an antagonist - cell viability counter screen (AID 1259379); further: nearly all actives have a fitted effect of over 25% in size; further: potency means the concentration at half of the fitted maximal effect
Procedure, shortened: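 A CellTiter-Fluor read-out measured viability of MDA-kb2 reporter cells (MMTV promoter with AR and GR response elements). Treatment: nilutamide 3.0uM final with compounds at 15 concentrations, 16 hr, 37C, 0% CO2.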

[19] = Human pregnane X receptor (PXR) small molecule agonists, qHTS cell viability counter screen (AID 1346977)
Procedure, shortened: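 Same-well viability read: CellTiter-Fluor added after 23 hr compound exposure, fluorescence measured 1 hr later. Cells were PXR-Luc HepG2 seeded at 2,000/well in 5% charcoal-stripped FBS medium, rested 5 hr before dosing at 37 C.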

[20] = Caspase-3/7 induction in HepG2 cells by small molecules, qHTS cell viability counter screen (AID 1346981); further: nearly all actives have a fitted effect of over 30% in size; further: potency means the concentration at half of the fitted maximal effect
Procedure, shortened: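 Multiplexed with the caspase-3/7 assay: HepG2 cells, 16 hr compound treatment, CellTiter-Fluor viability detection by fluorescence.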

Measured: Potency

N#Cc1cc([N+](=O)[O-])ccc1N
active: [11] 61.1 µM
not listed: [14] | [15] | [16] | [17] | [18] | [19] | [20]
inactive: all other assays above

Cc1ccc(N(SC(F)(Cl)Cl)S(=O)(=O)N(C)C)cc1
inactive: [14] | [15] | [16] | [10]
active: [1] 38.9 µM | [2] 48.6 µM | [17] 24.3 µM | [3] 21.9 µM | [4] 17.4 µM | [5] 5.49 µM | [6] 5.49 µM | [18] 27.3 µM | [19] 43.3 µM | [11] 4.33 µM | [20] 61.1 µM

O=C(c1ccc(Cl)cc1)c1ccc(Cl)cc1
inactive: [16]

ClC1=C(Cl)[C@]2(Cl)[C@@H]3[C@@H](Cl)[C@H]4O[C@H]4[C@@H]3C1(Cl)C2(Cl)Cl
active: [1] 49 µM | [4] 54.9 µM | [5] 54.9 µM
inactive: [14] | [15] | [18] | [8] | [9] | [20] | [12]

CCOC(=O)C(O)(c1ccc(Cl)cc1)c1ccc(Cl)cc1
active: [1] 31.2 µM and 43.6 µM | [16] 55 µM and 54.5 µM | [5] 44.1 µM | [6] 22.1 µM and 34.7 µM | [11] 61.8 µM
not listed: [2] | [4] | [12] | [17] | [19] | [20]
inactive: all other assays above

O=C(c1ccccc1)C(Cl)Cl
active: [5] 34.7 µM | [6] 34.7 µM | [11] 27.3 µM
inactive: [1] | [7] | [9] | [10] | [13]

O=S(=O)(C(Cl)(Cl)Cl)C(Cl)(Cl)Cl
active: [1] 21.9 µM | [2] 61.1 µM | [17] 48.6 µM | [3] 38.9 µM | [4] 21.9 µM | [5] 19.5 µM | [6] 11 µM | [18] 61.1 µM | [19] 61.1 µM | [11] 8.63 µM | [20] 61.1 µM | [13] 2 µM
inactive: [16] | [8] | [9]

CC(C)(C)c1cc(C(C)(C)C)c(O)c(C(C)(C)C)c1
active: [16] 8.63 µM

Cc1nnc2n1-c1sc(CCc3ccc(CC(C)C)cc3)cc1C(c1ccccc1Cl)=NC2C (stereo not drawn)
inactive: [14] | [15] | [4] | [10]
active: [1] 23.9 µM | [6] 10.7 µM | [7] 33.5 µM | [11] 29.8 µM

Nc1ccc([N+](=O)[O-])cc1
inactive: [14] | [15] | [3]
active: [17] 30.6 µM | [4] 49 µM | [5] 38.9 µM | [6] 24.5 µM | [18] 30.6 µM | [9] 8.63 µM | [19] 34.4 µM | [11] 43.3 µM | [20] 40.9 µM | [12] 50.2 µM
